Sampled rows, rich in hits. Any-hit rate of the full collection: about 10%.
PNC assembly inh: High Content Assay for Compounds that inhibit the Assembly of the Perinucleolar Compartment. PC3M PTB-GFP, PNC prevalence imaging, 16 h; stronger effect = lower value. activity change (PNC), negative = inhibition, % at 10 µM. actives 3.1% (n = 140,000);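 active means readout at or below -70, meaning at least 70% loss of cells showing the perinucleolar compartment, a nuclear body marking cancer cells; inconclusive means readout between -30 and a set limit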
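Compounds are pinned in duplicate onto adhered PC3M cells stably expressing GFP-tagged PTB and incubated 16 h at 37 C. Cells are then fixed, nuclei stained with Hoechst, and PNC-positive cells counted.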
Luc counter: Counterscreen for Luciferase (Kinase-Glo TM) Inhibition. Kinase-Glo luciferase, ATP luminescence, 8 min. Potency, µM (series often up to 38.3 µM), actives largely listed as inhibitors. AID 1379, 2008. Luciferin 4-monooxygenase (Photuris pensylvanica), Q27757. actives 0.28% (n = 200,000); active means well fitted inhibition curve with a large enough effect; inconclusive means small, poorly fitted or top-dose-only effect; further: nearly all actives have a fitted effect of over 60% in size
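Compound is pinned into ATP-containing buffer (10 uM ATP, imidazole pH 7.2, 7 mM MgCl2). Kinase-Glo luciferase reagent is then added. Light output is recorded following an 8-min room-temperature incubation.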
LMNA splice mod: qHTS Assay for Modulators of Lamin A Splicing; HeLa LMNA splicing GFP/RFP minigene ratio, 48 h; Potency, µM (titrated, usually from 46.1 µM), usual class: inhibitors; actives 0.01% (n = 200,000); active means well fitted inhibition curve with a large enough effect in the signal ratio, with a control signal flat, not every such curve was filed as active; inconclusive means small, poorly fitted or top-dose-only effect, or effect the other way, or a change in a side signal; the % refers to the signal ratio
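S3 HeLa stable clones carrying a lamin A-EGFP splicing minigene plus DsRed2 were seeded at 600 cells/well in Opti-MEM with 2% FBS, pin-dosed and incubated 48 h at 37°C. Acumen cytometry (488 nm) gave the GFP/RFP total-intensity ratio.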
HPGD inh: qHTS Assay for Inhibitors of HPGD (15-Hydroxyprostaglandin Dehydrogenase); 15-hydroxyprostaglandin dehydrogenase [NAD(+)] (Homo sapiens), P15428; Potency, µM, hits mostly inhibitors; purified HPGD, NADH fluorescence kinetic, PGE2 substrate; AID 894, 2007; actives 4.3% (n = 150,000)
Target sequence (P15428 whole entry, looked up): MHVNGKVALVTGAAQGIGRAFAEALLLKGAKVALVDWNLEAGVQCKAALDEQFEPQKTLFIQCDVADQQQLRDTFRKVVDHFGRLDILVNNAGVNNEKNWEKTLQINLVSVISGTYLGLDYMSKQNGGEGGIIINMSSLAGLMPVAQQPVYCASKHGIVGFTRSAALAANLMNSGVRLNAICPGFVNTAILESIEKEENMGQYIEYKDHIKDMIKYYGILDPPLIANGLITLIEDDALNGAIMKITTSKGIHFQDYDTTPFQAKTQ
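20 nM HPGD preincubated 15 min at room temperature with compound in 50 mM Tris-HCl pH 8, 0.01% Tween 20. Started with 1 mM NAD+ and 30 uM prostaglandin E2; NADH fluorescence (360/450 nm) read 5 times over 30-s intervals, last minus first.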
ALDH1A1 inh: qHTS Assay for Inhibitors of Aldehyde Dehydrogenase 1 (ALDH1A1); actives 7.3% (n = 220,000); Potency, µM (titrated, usually from 75.3 µM), actives largely listed as inhibitors; Aldehyde dehydrogenase 1A1 (Homo sapiens), P00352; AID 1030, 2008; Purified ALDH1A1, NADH fluorescence, propionaldehyde substrate
Numbers stand for hits; - = inactive; ? = inconclusive; . = not tested or not shown; [ ] = dose if it differs, or a comment. Unless noted, the call rests on the fitted dose curve; in most records, active means well fitted inhibition curve with a large enough effect (not every such curve was filed as active); inconclusive means small, poorly fitted or top-dose-only effect, or another doubt; inactive means no such curve, though single readings can be large or run the other way.

SMILES	PNC assembly inh	Luc counter	LMNA splice mod	HPGD inh	ALDH1A1 inh
CC(=O)N1c2ccc(S(=O)(=O)N3CCCCCC3)cc2CC1C(=O)NC(C)C (centres undefined)	.	.	-	.	.
Cc1c(Cl)cccc1NC(=O)CSc1ncnc2c1sc1ccccc12	.	.	-	.	.
O=C(c1ccccc1)N1CCN(c2ccc([N+](=O)[O-])c(NCC3CCCO3)c2)CC1 (centres undefined)	.	-	?	.	13µM
Cc1ccc(/C(N)=N/OC(=O)c2cccs2)cc1	-	-	-	-	-
O=S(=O)(NCCc1csc2nc(-c3ccc(Cl)cc3)nn12)c1ccc2c(c1)OCCO2	.	.	-	.	.
O=C(NC(=S)Nc1nc(-c2ccccc2)cs1)c1cccnc1	.	-	.	.	8.91µM
CCC(=O)Nc1cc(C)c(O)c(-c2nc3ncccc3o2)c1	.	.	-	.	.
CCN(CC)S(=O)(=O)c1ccc2c(c1)nc(CCC(=O)Nc1ccc3c(c1)OCO3)n2C	-	-	-	-	7.94µM
Cc1c(Br)c([N+](=O)[O-])nn1CC(=O)Nc1sc2c(c1C(=O)OC(C)C)CCCC2	-	-	-	-	-
COC(C)(C)CCCC(C)C/C=C/C(C)=C/C(=O)O (centres undefined)	.	-	.	-	-
COc1cccc(C(=O)/C=C/Nc2ccc(S(=O)(=O)Nc3onc(C)c3C)cc2)c1	?	-	-	?	?
C=CCN1C(=O)N/C(=C/c2ccc(C)o2)C1=O	?	-	-	-	7.9µM
Cc1cc(SCC(=O)c2ccc(O)c(O)c2)nc2ccccc12	.	-	-	.	-
CC(C)(C)c1nnc(NC(=S)Nc2ccccc2)s1	.	-	?	.	25.1µM
c1csc(CNc2ncncc2-c2ccc3c(c2)OCO3)c1	.	-	-	?	?
C=CCNC(=O)c1onc(CCl)c1C(=O)OC	-	-	?	-	-
COc1ccc(-c2nc3cnc(N4CCOCC4)nc3n(CCC#N)c2=O)cc1	.	-	.	-	?
O=C1[C@H]2[C@H]3[C@H](O)[C@H](O)C/C(=N/OC[C@@H](O)COCc4ccco4)[C@@H]3CC[C@@H]2C(=O)N1C1CCCCC1	.	.	.	.	-[13.5 µM]
O=C1C2Cc3c([nH]c4ccccc34)C(c3ccccc3)N2C(=O)C2Cc3c([nH]c4ccccc34)C(c3ccccc3)N12 (centres undefined)	.	.	.	.	-[13.5 µM]
CC(C)(C)C(=O)Nc1nc2c(s1)CN(Cc1ccccc1)CC2	.	-	-	.	32µM
CCCn1c(SCC(=O)N2CCc3ccccc3C2)nc2c1c(=O)n(C)c(=O)n2C	-	-	-	-	-
O=C(CC1NCCNC1=O)Nc1ccc2c(c1)OCO2 (centres undefined)	-91	-	-	-	-
CCOC(=O)C1CCCN(C(=O)c2cc(-c3ccccc3)on2)C1 (centres undefined)	-	-	-	28.2µM	-
N#CN(Cc1ccccc1)Cc1ccccc1	.	.	.	.	39.8µM
Cc1nn(-c2ccccc2)c2c1C1(C(=O)N(C)c3ccccc31)C(C#N)=C(N)O2 (centres undefined)	?	-	-	-	?
SMILES	PNC assembly inh	Luc counter	LMNA splice mod	HPGD inh	ALDH1A1 inh
COc1ccc(S(=O)(=O)NC(CC(=O)NCCc2ccc(OC)c(OC)c2)c2ccco2)cc1 (centres undefined)	?	-	-	-	12.6µM
N#CC1=C(N)N(c2ccccc2C#N)C2=C(C(=O)CCC2)C1c1ccsc1 (centres undefined)	-	-	-	-	25.1µM
O=C(CSc1nnc2c3ccccc3c3ccccc3c2n1)Nc1ccccc1F	-	-	-	-	8.91µM
CCOC(=O)CCSc1n[nH]c(=S)s1	.	.	.	.	1.8µM
COc1ccc(-c2cn3cccnc3n2)cc1NC(=O)Nc1ccc(Cl)cc1	.	.	-	.	.
Cc1onc(-c2ccccc2Cl)c1C(=O)NC(=S)Nc1ccccc1F	.	-	.	.	3.2µM
O=C(Nc1ccc2c(c1)ncn2-c1ccccc1)c1ccco1	-	-	-	31.6µM	?
CC1CCCC(C)N1CC(O)COc1c(F)cc(Br)cc1F (centres undefined)	.	-	?	.	-
Cc1cc2nc3c(=O)[nH]c(=O)nc-3n(CC(O)C(O)C(O)COP(=O)(O)O)c2cc1C (centres undefined)	.	-	?	-	-
COc1ccc(NC(=O)COC(=O)CCCOc2ccc(Cl)cc2Cl)cc1Cl	-	-	-	28.2µM	-

Screens from PubChem.
